Hit rate of the full screen: of about 48,000 compounds, about 13,000 (27%) showed an effect of 50% or more. The list shows a part of the results.
Each compound was assayed on Wolbachia pipientis (assay: Anti-Wolbachia Cell-Based Screen). Settings: 5 µM.
Type: functional
Design: scale not given: in the data most compounds retested in dose-response had high values

Row | SMILES | Percent Effect [%]
1 | O=C(C1CCC1)N1CCC2(COCc3cnc(-c4cccnc4)nc32)C1 (stereo not given) | -1.349
2 | CCNC(=O)Nc1ccc2c(ccn2CC(=O)N(CC)CC)c1 | -5.513
3 | COC(=O)N1CCC2(CC1)CC(c1ccccc1)CN(C)C2 (stereo not given) | -13.78
4 | Cc1cnn(CC(C)NCc2nc(-c3cccnc3)no2)c1 (stereo not given) | 10.95
5 | CCSc1ccccc1C(=O)NCC1CCN(Cc2ccsc2)CC1 | 107.8
6 | CC(=O)NCCSCCOc1cccc(Br)c1 | -2.574
7 | CCOc1ncccc1NC(=O)N1CCN(c2cccc(C)c2C)CC1 | -4.888
8 | Cc1ccc(N2CCCC(NCc3ccccn3)C2)nn1 (stereo not given) | 95.9
9 | CC1CN(c2ncccc2C(=O)Nc2cccc3c2CCCC3)CCN1 (stereo not given) | 121.2
10 | CNS(=O)(=O)c1ccc(CN2CCCN(CC(C)C)CC2)cc1 | 8.265
11 | C1CN(c2nc(C3CC3)ns2)CCS1 | 2.674
12 | CS(=O)(=O)N1CCN(c2ccnc(N3CCCC3)n2)CC1 | -2.838
13 | CCN1CCN(C(=O)c2cc(F)cc3nc(C)c(C)nc23)CC1 | -0.6809
14 | CC1CCN(C(=O)c2cn(-c3ccc(C(F)(F)F)cn3)nn2)CC1 | -7.014
15 | Cc1cc(C)c2c(c1)C(NC(=O)CSc1nnc[nH]1)CCO2 (stereo not given) | 8.701
16 | Cn1cc(CNC[C@H]2Cn3ccnc3CO2)c2ccccc21 | -9.127
17 | CN(C)S(=O)(=O)N1CCC(Oc2ccc(C#N)cn2)CC1 | -10.68
18 | CN(Cc1ccco1)C(=O)C1CSCN1C(=O)c1cccs1 (stereo not given) | 104.7
19 | O=C(Nc1nncs1)N(Cc1cccc(O)c1)C1CC1 | -1.611
20 | CN(C)c1ccc(C(=O)N2CCCC2c2ccc(Cl)cc2)cc1 (stereo not given) | 5.929
21 | Clc1ccc(CN(CCN2CCOCC2)Cc2cccnc2)c(Cl)c1 | 143.8
22 | COC1CCCN(C(=O)NCC(C)(C)SC)C1 (stereo not given) | -6.562
23 | CC(C)c1nc(C2CCCN(C(=O)CCCn3cncn3)C2)no1 (stereo not given) | 2.854
24 | Cn1cc(C[C@H]2[C@H](N3CCOCC3)CCN2C2CCOCC2)cn1.O=C(O)C(F)(F)F.O=C(O)C(F)(F)F | -4.511
25 | CCc1ccc(S(=O)(=O)N2Cc3c(CN(C)C)nn(C)c3C2)cc1.O=C(O)C(F)(F)F | 97.57
26 | Cc1ccc(C2CCCN(C(=O)c3cnn(C)c3)C2)nc1 (stereo not given) | 105.1
27 | CN(C)C(=O)c1ccc(C(C(=O)O)N(C)Cc2ccccc2Cl)cc1 (stereo not given) | 24.87
28 | CN1CCC(Cc2cc(Nc3ncccn3)ncn2)CC1 | -2.002
29 | COCCNc1c(-c2ccc(Cl)cc2)c(=O)c1=O | 106.9
30 | Cc1csc(CNC(=O)NCC(O)c2ccccc2)n1 (stereo not given) | 14.77
